The source of these data is PubChem BioAssay AID1030 (National Center for Advancing Translational Sciences (NCATS), 2008).

Each structure is given as a SMILES string. The campaign covered roughly 220,000 compounds. About 16,000 (7.3%) were called active. Entries that show only a call come without a potency. Not shown: some 25% with an inconclusive outcome. Calls come from the whole dose curve; as a rule, active = well fitted inhibition curve with a large enough effect (not every such curve was filed as active); inconclusive = small, poorly fitted or top-dose-only effect, or another doubt; inactive = no such curve, though single readings can be large or run the other way. The sample as a whole holds a higher share of actives than the screen did.
Potency is the fitted concentration of half-maximal effect.

Sequence of Aldehyde dehydrogenase 1A1 (Homo sapiens) (P00352 whole entry, looked up): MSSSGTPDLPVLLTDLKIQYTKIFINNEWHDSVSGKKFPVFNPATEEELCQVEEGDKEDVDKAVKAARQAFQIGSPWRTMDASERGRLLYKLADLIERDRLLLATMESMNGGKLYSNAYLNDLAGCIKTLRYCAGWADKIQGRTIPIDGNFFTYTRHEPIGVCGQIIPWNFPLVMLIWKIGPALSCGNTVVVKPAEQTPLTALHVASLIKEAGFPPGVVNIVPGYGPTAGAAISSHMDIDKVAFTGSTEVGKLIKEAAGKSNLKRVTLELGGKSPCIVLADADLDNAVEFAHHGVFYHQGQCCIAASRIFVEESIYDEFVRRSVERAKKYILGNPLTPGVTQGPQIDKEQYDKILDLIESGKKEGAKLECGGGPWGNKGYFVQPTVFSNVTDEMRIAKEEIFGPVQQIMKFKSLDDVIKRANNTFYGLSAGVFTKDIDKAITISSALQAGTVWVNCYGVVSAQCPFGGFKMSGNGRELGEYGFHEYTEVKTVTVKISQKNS

The experiment addresses Aldehyde dehydrogenase 1A1 (Homo sapiens) (UniProt P00352). In words: qHTS Assay for Inhibitors of Aldehyde Dehydrogenase 1 (ALDH1A1). The following applies: Purified ALDH1A1, NADH fluorescence, propionaldehyde substrate; series mostly up to 75.3 µM.
Turning to `CCc1cc2c(=O)c(-c3nc4ccccc4n3C)c(CCCC(=O)O)oc2cc1OC(=O)C(C)(C)C`, the Potency entry was “inactive”.

In the case of `CCCCC/C=C\C/C=C\CCCCCCCCCC(=O)NCC(=O)O`, the Potency result is “inactive”.

As to `Cc1cc2nc(C)n(CCCNC(=O)Nc3ccccc3)c2cc1C`, the Potency result was “inactive”.

`O=S(=O)(Nc1ccccn1)c1cccc(S(=O)(=O)c2ccc(Cl)cc2)c1`: the Potency entry is “inactive”.

In the case of `CCCOC1CCCN(Cc2cn(C)nc2-c2ccccc2F)C1` (stereo not drawn), the Potency result is “inactive”.

In the case of `COCc1c(C(=O)OCc2c(C)noc2C)oc2ccccc12`, the Potency result was “inactive”.

On to `CCOC(=O)c1ccc(NC2Nc3cc(C)nn3S2)cc1` (stereo not drawn), for which the Potency is 12.6 µM (active).

With `CC(C)C(=O)Nc1cccc(NC(=O)c2ccc([N+](=O)[O-])cc2Cl)c1`, the Potency result was “inactive”.

Turning to `O=[N+]([O-])c1ccccc1NCc1ccc(Cl)cc1`, the Potency entry is “inactive”.

For `CC(C)OCCCNC(=O)c1cc(Sc2ccc(F)cc2)nc2ccccc12`, the Potency result was “inactive”.

As to `Cc1cc([N+](=O)[O-])c(-c2ccc(/C=N/n3cnnc3)o2)cc1Cl`, the Potency result is “inactive”.

Turning to `COc1ccc(-c2csc(Nc3ccccn3)n2)cc1`, the Potency result was “inactive”.

For `COC(c1ccccc1)c1nnc(CCC(=O)N2CCN(CCOc3ccccc3)CC2)o1` (stereo not drawn), the Potency result is “inactive”.

For the molecule `Cc1[nH]nc(SCC(=O)NCC(C)C)c1[N+](=O)[O-]`, the Potency entry was “inactive”.

With `CNS(=O)(=O)c1ccc(N2CCCC2=O)c([N+](=O)[O-])c1`, the Potency result was “inactive”.

As for `O=C(Nc1ccccc1N1CCN(C(=O)c2ccccc2)CC1)c1ccc2c(c1)OCO2`, the Potency was 10 µM (active).

`N#CC1(C#N)C(C(=O)C23CC4CC(CC(C4)C2)C3)C12CCOCC2` (stereo not drawn): the Potency result is “inactive”.

On to `CN1CCN(C(=O)Cn2c(C(F)(F)F)nc3ccccc32)CC1`, for which the Potency entry was “inactive”.

For the molecule `CCCCCC(=O)NC(=S)NNC(=O)c1ccc([N+](=O)[O-])cc1`, the Potency is 14.1 µM (active).

On to `N#CC1=C(N)N(c2ccc(F)cc2)C(=O)C1`, for which the Potency is 22.4 µM (active).

On to `C=CCN1c2ccccc2[C@]23C[C@@H](C(=O)OC)N(S(=O)(=O)c4ccc([N+](=O)[O-])cc4)C2=NC(C(=O)OC)=C(C(=O)OC)[C@H]13`, for which the activity, negative = inhibition is -3.11% [at 13.5 µM] (inactive).

As for `Cc1ccccc1C(=O)NNC(=O)CN1C(=O)c2ccccc2C1=O`, the Potency result was “inactive”.

As to `CCOC(=O)CN1C(=O)N[C@@H](c2ccc(Br)cc2)C(C(C)=O)=C1C`, the Potency result was “inactive”.

On to `O=C(Nc1cccnc1)c1ccc2c(c1)OCO2`, for which the Potency result was “inactive”.

Turning to `COc1cc(C(=O)Nc2cc(C(F)(F)F)ccc2-n2cncn2)cc(OC)c1OC`, the Potency result was “inactive”.

Take `CCOC(=O)C1=C(C)Nc2sc(C(=O)c3ccc(Br)cc3)c(N)c2C1c1ccc(C(=O)OC)cc1` (stereo not drawn): the Potency result is “inactive”.

In the case of `CCC(C)NC(=O)c1ccccc1NC(=O)c1ccccc1N(C)S(C)(=O)=O` (stereo not drawn), the Potency result was “inactive”.

Turning to `O=C(O)CSc1nnc(-c2ccc3c(c2)OCO3)n1-c1ccccc1`, the Potency entry was “inactive”.

For `Cc1ccccc1CN(c1ccc(C(=O)NCC2CCCO2)cc1)S(C)(=O)=O` (stereo not drawn), the Potency entry was “inactive”.

As for `O=C1N=C(N2CCCC2)S/C1=C\c1cccc(Br)c1`, the Potency is 25.1 µM (active).

With `CCOC(=O)C1CCCN(C(=O)c2cccc(S(=O)(=O)N3CCOCC3)c2)C1` (stereo not drawn), the Potency result was “inactive”.

Regarding `Cc1ccc(S(=O)(=O)NCC(=O)N(CC(=O)NC2CCCCC2)Cc2ccco2)cc1`, the Potency is 17.8 µM (active).

On to `CCCCNC(=O)CSc1nc2n[nH]c(C)c2c(=N)n1-c1cccc(Cl)c1C`, for which the Potency entry was “inactive”.

Turning to `C=CCC(C(=O)c1ccccc1)[N+](C)(C)CC=C` (stereo not drawn), the Potency entry was “inactive”.

Take `CC1(C)CCCC2=C1CC1C(=O)N(c3ccccc3)C(=O)C1C2` (stereo not drawn): the Potency entry was “inactive”.

In the case of `COc1ccc(Cl)cc1NC(=O)CNc1ccccc1F`, the Potency was 31.6 µM (active).

Regarding `CCCCC[C@H](O)/C=C/[C@@H]1[C@@H](CC(=O)CCC(=O)O)[C@@H](O)C[C@H]1O`, the Potency entry was “inactive”.

For `CCO[C@H]1OC(C(=O)N2CCCCCCC2)=C[C@@H](c2ccc(C(F)(F)F)cc2)[C@@H]1CCCO`, the Potency entry is “inactive”.

For `COc1ccccc1N(CC(=O)Nc1ccc(C(F)(F)F)cc1)S(C)(=O)=O`, the Potency entry is “inactive”.

Regarding `COC(=O)c1ccc(N(CC(=O)NC2CCCC2)C(=O)CNC(=O)c2ccco2)cc1`, the Potency entry is “inactive”.

For `O=C(NCc1cccnc1)c1cn(-c2ccccc2)nc1-c1cccs1`, the Potency was 3.98 µM (active).

As to `CNC(=O)c1c(NC(NC(=O)c2ccco2)C(=O)c2ccc(Cl)cc2)sc2c1CCCC2` (stereo not drawn), the Potency is 14.1 µM (active).

On to `CCSc1ncnc2c(C#N)c3n(c12)CCCCC3`, for which the Potency is 12.6 µM (active).

For the molecule `COc1ccc(N2CCN(C(=O)C3CCN(S(=O)(=O)c4ccc(C)cc4)CC3)CC2)cc1`, the Potency result was “inactive”.

With `CC(C)C(=O)Nc1ccc(C(=O)NNC(=O)c2cccs2)cc1`, the Potency entry is “inactive”.

As for `COc1ccc(OC)c(-n2nnnc2SCC(=O)Nc2cc(C)ccc2OC)c1`, the Potency result was “inactive”.

With `COc1ccc(C2CC(c3cccs3)=NN2C(=O)CSc2nncs2)cc1OC` (stereo not drawn), the Potency entry is “inactive”.

As to `Nc1ncc(-c2cc3ccccc3oc2=O)s1`, the Potency is 11.2 µM (active).

As for `CCOC(=O)CSc1nnc(CNc2nc(-c3ccccc3)cs2)n1C`, the Potency result was “inactive”.

`COc1ccc(C2CC(c3ccccc3)=NN2C(=O)COC(=O)COc2ccccc2)cc1` (stereo not drawn): the Potency entry is “inactive”.

In the case of `Cc1cc(NC(=O)CSc2nnc(Nc3ccccc3F)s2)no1`, the Potency result was “inactive”.

Turning to `Cc1ncc([N+](=O)[O-])n1CCOC(=O)c1ccc(Br)cc1`, the Potency entry is “inactive”.

`Cc1cc(C(=O)CCl)c(C)n1CC1COc2ccccc2O1` (stereo not drawn): the Potency is 0.251 µM (active).

Regarding `Cc1ccccc1OCCC(=O)OCC(=O)NC(C)c1ccccc1` (stereo not drawn), the Potency entry was “inactive”.

`CC1(C)CC(=O)C(N=Nc2ccc(S(=O)(=O)N3CCCCCC3)cc2)=C(O)C1`: the Potency was 2.51 µM (active).

As to `Cn1nnc2cc(C(=O)NCCC3=CCCCC3)ccc21`, the Potency result is “inactive”.

Regarding `Cc1csc(NC(=S)Nc2cccc(Cl)c2)n1`, the Potency entry was “inactive”.

Turning to `Cc1ccc(C2NC(C(=O)O)CS2)cc1` (stereo not drawn), the Potency result is “inactive”.

Turning to `Cc1cc(C)cc(OCC(=O)NNC(=O)CCN2C(=O)c3ccccc3C2=O)c1`, the Potency result is “inactive”.

On to `O=C(NC1CC1)c1cccc(Br)c1`, for which the Potency entry was “inactive”.

Consider `CN(C)S(=O)(=O)c1cccc(NC(=O)COC(=O)/C=C/c2cccs2)c1`, for which the Potency entry is “inactive”.

As to `C=CC1=C2C=C(C3CC3)N(CC(C)C)C=C2C(=O)C(C)(OC(=O)c2ccco2)C1=O` (stereo not drawn), the activity, negative = inhibition is -1.97% [at 13.5 µM] (inactive).

`Cc1nnc(SCCCn2c(N3CCCCC3)nc3c2c(=O)[nH]c(=O)n3C)s1`: the Potency is 14.1 µM (active).

With `COC(=O)c1sccc1NN1C(=O)c2ccccc2C1=O`, the Potency entry is “inactive”.

For the molecule `Cc1cc(CNCc2c(C(=O)N(C)Cc3ccccc3)nc3ccccn23)nn1C`, the Potency result was “inactive”.

`N=c1c2c3c(sc2nc2n1CCCCC2)CCCC3`: the Potency entry is “inactive”.

Consider `Cc1n[nH]c(=S)n1/N=C/c1ccc(Br)o1`, for which the Potency result is “inactive”.

As for `CC1(C)Oc2ccc3ccc(=O)oc3c2/C(=C/NCCO)C1=O`, the Potency was 25.1 µM (active).

With `CC(C)NC(=O)NC(=O)CSc1nnc(-c2ccccc2F)n1N`, the Potency result was “inactive”.

As to `COc1ccccc1C(=O)NN1C(=O)C2C3C=CC(O3)C2C1=O` (stereo not drawn), the Potency was 20 µM (active).

In the case of `COc1ccc(CCc2nnc(CCC(=O)NCc3cnn(-c4ccccc4C)c3)o2)cc1`, the Potency result is “inactive”.

With `O=C(c1ccc(Cl)c(Cl)c1)N1CCCC1`, the Potency result was “inactive”.

For `CNc1ccc([N+](=O)[O-])cc1C(=O)O`, the Potency result was “inactive”.

As for `Cc1cc(C)c(C(N)=O)c(Cl)n1`, the Potency entry was “inactive”.

As for `Cc1ccc(OCc2n[nH]c(=S)n2-c2ccccc2)cc1`, the Potency result is “inactive”.

Take `O=C1N/C(=N\N=C\c2ccco2)SC1Cc1ccc(F)cc1` (stereo not drawn): the Potency entry was “inactive”.

Turning to `COc1ccc(CCNC(=O)c2ccc(CS(=O)(=O)c3ccc(Br)cc3)o2)cc1OC`, the Potency result was “inactive”.

With `Cc1cccc2cc(CN(Cc3nnnn3Cc3ccccc3)C3CCCC3)c(=O)[nH]c12`, the Potency is 15.8 µM (active).

As for `Cc1cc(C)nc(SCC(=O)N(C)C)n1`, the Potency result is “inactive”.

On to `Cc1ccc(NC(=S)NC(=O)c2ccc(-c3ccccc3)cc2)c(C)c1`, for which the Potency was 11.2 µM (active).

As for `Cc1nc2ccccc2c2oc(C(=O)NCCCN3CCC(C)CC3)cc12`, the Potency result was “inactive”.

For the molecule `Cc1ccc(NC2=C(Cl)C(=O)OC2OC(=O)c2ccccc2C)cc1` (stereo not drawn), the Potency result is “inactive”.

Turning to `O=C(C1CCN(C2CCN(Cc3cccc4c3OCO4)CC2)CC1)N1CCOCC1`, the Potency result is “inactive”.

With `CSc1nnc(SCc2nc3sc(C(=O)O)c(C)c3c(=O)[nH]2)s1`, the Potency is 7.08 µM (active).

Regarding `CNc1ccc(SC#N)cc1`, the Potency was 8.91 µM (active).

Turning to `CCOC(=O)C1(Cc2cccc(OC)c2)CCN(C(C)COC)CC1` (stereo not drawn), the Potency entry was “inactive”.

Take `Cn1ccc(=NC=C(C#N)C#N)c2ccccc21`: the Potency result was “inactive”.

As for `COc1ccccc1NC(=O)COC(=O)Cc1ccc(S(=O)(=O)N2CCCCC2)s1`, the Potency result is “inactive”.

As for `COc1ccc(-n2c(=S)[nH]c3sc4c(c3c2=O)CCc2ccccc2-4)cc1`, the Potency is 3.98 µM (active).

On to `O=C(Nc1ccc2c(c1)OCO2)c1ccc(N2C(=O)c3ccccc3C2=O)cc1`, for which the Potency result was “inactive”.

As to `COc1ccc(Nc2cc(C)nc(-n3nc(C)cc3C)n2)cc1`, the Potency result is “inactive”.

Take `COc1ccc(C(=O)NC(=S)NNC(=O)c2c(-c3ccccc3)noc2C)cc1`: the Potency result is “inactive”.

For `O=C(O)c1ccc(/C=N/NC(=S)NCc2ccccc2)cc1`, the Potency entry was “inactive”.

On to `Cc1ccc(S(=O)(=O)N2CCC(C(=O)NCC3CCCO3)CC2)cc1` (stereo not drawn), for which the Potency result was “inactive”.

With `NC(=O)Cn1nc([N+](=O)[O-])nc1Oc1ccc(Br)cc1`, the Potency entry is “inactive”.

For `CCC(=O)Nc1ccc(Nc2nc(Cl)nc(Nc3ccc(NC(=O)CC)cc3)n2)cc1`, the Potency entry was “inactive”.

As to `COc1cccc(C(=O)Nc2c3c(nn2-c2cccc(C)c2C)CS(=O)(=O)C3)c1OC`, the Potency result is “inactive”.

As for `CCOC(=O)c1csc(NC(=O)Nc2cccc(OC)c2)n1`, the Potency result is “inactive”.

For the molecule `COc1ccccc1-c1nnc(NC(=O)c2cccc(N3C(=O)CCC3=O)c2)o1`, the Potency result was “inactive”.

Take `S=c1[nH]nc(-c2cccnc2)n1/N=C/C(Cl)=C\c1ccccc1`: the Potency entry is “inactive”.

With `CCS(=O)(=O)C1=NSC2=NC(=O)/C(=C\c3cc(C)n(-c4cccc(OC)c4)c3C)C(=N)N21`, the Potency is 20 µM (active).

Regarding `O=C(CSc1nnc(-c2cccnc2)n1Cc1ccco1)c1ccc(Cl)cc1`, the Potency entry is “inactive”.

As for `CCOC(=O)c1c(Cc2ccc(Cl)cc2)c[nH]c1C`, the Potency entry was “inactive”.
